# Screening data from PubChem BioAssay.
# SENP8 block-1: inhibitors of human SENP8 protease | recombinant SENP8, Nedd8 substrate fluorescence | Q96LD8 | inhibition, % at 20 µM | AID 602440 | 0.64% of 360,000 active; in the data active means inhibition mostly above about 40%, no sharp cut-off; inactive means mostly below about 27%
# AHR activator: human AHR activation | P35869 | 2.5% of 320,000 active | AHR-responsive luciferase reporter cells, luminescence | activation, % at 5 µM; in the data active means activation above about 47%;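 further: 0% = vehicle wells and 100% = reference agonist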
# Target sequence (P35869 whole entry, looked up): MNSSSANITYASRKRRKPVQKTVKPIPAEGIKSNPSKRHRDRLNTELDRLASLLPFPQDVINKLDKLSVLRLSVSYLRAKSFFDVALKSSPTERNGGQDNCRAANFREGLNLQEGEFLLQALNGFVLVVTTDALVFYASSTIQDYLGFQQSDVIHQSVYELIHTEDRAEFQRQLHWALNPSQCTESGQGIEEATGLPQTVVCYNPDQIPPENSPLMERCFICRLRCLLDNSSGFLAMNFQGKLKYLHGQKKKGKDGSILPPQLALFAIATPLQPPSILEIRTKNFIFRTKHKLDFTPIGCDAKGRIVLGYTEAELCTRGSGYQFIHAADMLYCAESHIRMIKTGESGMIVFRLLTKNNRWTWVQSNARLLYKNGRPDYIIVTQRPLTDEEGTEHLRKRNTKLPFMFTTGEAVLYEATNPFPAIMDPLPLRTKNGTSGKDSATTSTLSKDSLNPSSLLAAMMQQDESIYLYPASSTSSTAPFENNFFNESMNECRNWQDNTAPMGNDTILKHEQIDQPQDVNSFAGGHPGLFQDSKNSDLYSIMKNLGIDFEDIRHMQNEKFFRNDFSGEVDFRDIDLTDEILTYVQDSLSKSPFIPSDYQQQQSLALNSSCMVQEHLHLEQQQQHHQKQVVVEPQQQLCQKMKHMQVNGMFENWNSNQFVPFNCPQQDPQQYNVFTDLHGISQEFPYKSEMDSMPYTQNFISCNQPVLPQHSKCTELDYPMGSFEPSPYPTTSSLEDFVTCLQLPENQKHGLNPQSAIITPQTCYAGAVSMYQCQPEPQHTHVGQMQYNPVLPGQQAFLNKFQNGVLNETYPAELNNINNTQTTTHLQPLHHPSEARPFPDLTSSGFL
# SENP8 block-2: inhibitors of human SENP8 protease; purified SENP8, Z-RLRGG-aminoluciferin cleavage, luminescence; 1.2% of 330,000 active; inhibition, % at 10 µM; AID 2540; in the data active means inhibition above about 50%
# SENP6 block: blocks the human protease SENP6 | Q9GZR1 | Recombinant SENP6 catalytic domain, aminoluciferin luminescence | inhibition, % at 10 µM | 1.8% of 330,000 active | AID 2599;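 active means inhibition above about 50% at the single tested dose, limit read from the data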;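 further: plate controls were DMSO wells with enzyme for no effect and DMSO wells lacking enzyme for full effect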
# SENP7 block: inhibitors of human SENP7 protease; inhibition, % at 5 µM; 1.5% of 330,000 active; AID 434973; recombinant SENP7, Z-RLRGG-aminoluciferin luminescence, 40 min; Q9BQF6;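 active means inhibition above about 50% at the single test dose, limit read from the data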;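 further: plate controls were DMSO with enzyme for no effect and no enzyme buffer wells for full effect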
# EBI2 antag: antagonists of human EBI2 receptor; P32249; EBI2 beta-arrestin recruitment, luminescence, 7a,25-OHC stimulated; inhibition, % at 5 µM; 0.81% of 360,000 active; AID 651636; in the data active means inhibition above about 38%;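 further: enzyme fragment complementation signal reports receptor beta-arrestin coupling in cells; 0% = agonist plus DMSO wells and 100% = wells without agonist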
# EBI2 antag conf: confirmation of human EBI2 receptor antagonists; shares compounds with EBI2 antag; inhibition, % at 5 µM; 29% of 2,400 active; EBI2 beta-arrestin luminescence, 7a,25-OHC antagonism;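 active means inhibition of at least 50%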
# EBI2 ag: EBI2 agonism counter-screen | shares compounds with EBI2 antag | activation, % at 5 µM | 2,400 tested, under 10 active | EBI2-expressing cells, agonist mode, luminescence, 60 min; 0% vehicle, 100% 7α,25-dihydroxycholesterol control | AID 652000;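 active means activation of at least 50%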
# bGal counter: inhibits E. coli beta-galactosidase, counter-screen for EBI2 antagonists; shares compounds with EBI2 antag; purified beta-galactosidase, luminescent Galacton Star, 15 min; inhibition, % at 5 µM; 1% of 2,400 active; AID 652176;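 active means replicate-average signal at least 3 plate SD below neutral wells, shown as high inhibition, flagging enzyme-inhibiting false positives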;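 further: 0% = DMSO wells with enzyme and 100% = wells lacking enzyme; higher means stronger loss of beta-gal luminescence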
# * marks the source's active call; other numbers are inactive results; i = inactive; . = no result given. Shown are actives, neighbours in structure and some others; about 5% of the full set was active somewhere.
SMILES,SENP8 block-1,AHR activator,SENP8 block-2,SENP6 block,SENP7 block,EBI2 antag,EBI2 antag conf,EBI2 ag,bGal counter
CCOc1ccc(NC(=S)N2CCC(C(O)(c3ccccc3)c3ccccc3)CC2)cc1,9.1,1.2,3.7,-8.5,4.5,44.4*,2.3,-0.8,-7.5
CC(=O)Nc1ccc(/C=C/c2nc3ccccc3o2)cc1,-274.0,-4.3,11.2,29.1,9.4,15.9,.,.,.
N#Cc1ccc(CN2CCN(CC(=O)NCCc3ccc(Cl)cc3Cl)CC2)cc1,8.4,-1.0,-1.2,-36.8,5.1,7.4,.,.,.
COCCNC(=O)C1(C)CCN(C(=O)c2cccc(C)c2C)C1 (stereo unspecified),10.9,.,.,.,.,-14.0,.,.,.
CN(C(=O)c1ccc(=O)n(Cc2ccc(Cl)cc2)c1)c1ccccc1,9.2,-1.5,-5.8,-2.1,-8.8,56.0*,36.4,-1.2,-14.1
O=C(c1cc(COc2ccc3c(c2)CCCC3)on1)N1CCCC1,4.8,10.6,1.3,9.9,1.9,-1.1,.,.,.
CC(=O)NC(c1ccccc1)c1nc(-c2cnc3ccccc3c2)cs1 (stereo unspecified),-31.5,.,.,.,.,6.7,.,.,.
O=c1oc(-c2ccc([N+](=O)[O-])cc2)nc2ccccc12,10.9,3.8,-4.3,6.5,-18.7,6.3,.,.,.
CCOc1ccc2nc(NC(=O)C3(C)CC3(Br)Br)sc2c1 (stereo unspecified),21.7,21.1,0.8,-16.8,0.8,0.8,.,.,.
CC(C)COc1ccc(C(=O)Nc2sc3c(c2C(=O)O)CC(C)(C)OC3)cc1,-372.6,-1.8,27.9,29.8,-0.8,-5.8,.,.,.
CCOc1ccc(CCNC(=O)C2CCCN2C(=O)OCc2ccccc2)cc1OCC (stereo unspecified),9.5,4.4,-4.2,-11.0,-8.5,-15.2,.,.,.
O=C(/C=C/c1ccc(Cl)cc1Cl)c1nc2ccccc2[nH]1,-23.0,5.8,-9.2,14.5,4.8,44.2*,15.5,1.2,1.4
COc1ccc(N(C)S(=O)(=O)c2c(C)noc2C)c(OC)c1,0.4,0.0,2.0,3.2,-2.1,7.6,.,.,.
Cc1ccc(C2/C(=C(\O)c3ccc4c(c3)OCCO4)C(=O)C(=O)N2CC2CCCO2)cc1 (stereo unspecified),-20.2,.,-1.8,10.0,-4.0,-1.9,.,.,.
Cc1ccc(CN2C(=O)C(C)Nc3ncnc(N4CCN(c5ccccn5)CC4)c32)cc1 (stereo unspecified),-26.0,60.1*,3.5,-14.2,-3.4,53.5*,45.7,-2.5,48.9*
CC1(C)CC(=O)C=C(OC(=O)c2ccc(Cl)cc2)C1,12.8,0.0,-11.3,-6.6,-2.4,-3.7,.,.,.
CCN(CC)S(=O)(=O)c1ccc2oc(C(=O)NC3CCCc4ccccc43)c(C)c2c1 (stereo unspecified),10.7,1.6,-0.1,-2.7,-0.3,42.5*,9.5,-1.8,-11.7
CC(C)Oc1cc(F)ccc1-c1cc(C(=O)Nc2cccc(C(F)(F)F)c2)[nH]n1,11.7,.,.,.,.,42.5*,38.4,1.0,11.2
CCCc1cc2c(OC(=O)CC)c(-c3ccc(C(=O)OCC)o3)c(=O)oc2cc1OC,-409.6,5.2,-2.3,-1.5,2.1,-9.6,.,.,.
CCOc1ccc(C(=O)Nc2nc3ccccc3[nH]2)cc1OCC,-18.2,11.9,2.1,-14.0,3.5,5.2,.,.,.
COc1ccc(-c2cc3nc(C)c(CCC(=O)NCc4ccc(F)cc4)c(C)n3n2)c(OC)c1,-374.6,15.0,-4.0,-11.3,-5.4,52.7*,40.5,2.3,-7.3
N#CC1(Nc2ccc3ccccc3c2)CCCC1,i,.,.,.,.,-4.9,.,.,.
CCOc1cccc(-c2nn(-c3ccccc3)cc2/C=C(/C#N)C(=O)NCCCn2ccnc2)c1,-122.7,13.3,2.3,-12.0,6.1,39.9*,14.2,0.9,8.2
CCCc1cc(=O)[nH]c(SCC(=O)Nc2nc(-c3ccccc3)cs2)n1,5.8,8.4,8.3,9.6,8.6,-6.4,.,.,.
Cc1nn(-c2ccc(C(=O)N3CCN(S(=O)(=O)c4ccccc4C(F)(F)F)CC3)cc2)c(C)c1Cl,13.6,-0.9,-9.5,-5.0,2.6,46.7*,35.6,-0.5,4.6
SMILES,SENP8 block-1,AHR activator,SENP8 block-2,SENP6 block,SENP7 block,EBI2 antag,EBI2 antag conf,EBI2 ag,bGal counter
O=C1c2ccccc2COc2ccc(O)cc21,18.6,-0.2,-13.6,-17.5,-15.6,-7.7,.,.,.
CCc1nc2ccc(C(=O)NCCOc3ccc(OC)cc3)cn2c1N(C)Cc1cccs1,-0.5,.,.,.,.,57.2*,39.8,0.1,-13.1
O=C(Oc1c(Cl)cc(Cl)c2cccnc12)c1cccc([N+](=O)[O-])c1,22.9,3.0,1.3,9.1,0.4,11.4,.,.,.
Cc1ccc(N=C2NC(=O)/C(=C/c3cccnc3)S2)cc1C,1.7,-0.9,5.7,-7.3,0.4,46.9*,33.9,-0.2,6.2
C=CCN1C(=O)/C(=C/c2ccccc2)S/C1=N/c1nccs1,19.4,9.3,5.6,14.8,6.4,57.1*,46.5,2.6,4.3
COc1ccc(NC(=O)c2csc(Cc3ccccc3)n2)cc1,15.3,32.4,-8.5,-1.0,0.9,40.2*,35.2,0.2,-17.2
O=C(c1ccco1)N1CCN(c2nc(C(F)(F)F)nc3c2nnn3Cc2ccccc2)CC1,12.0,-3.9,-5.3,-2.9,2.5,48.0*,30.3,1.8,6.8
NNC(=S)Nc1ccc(S(=O)(=O)N2CCCCC2)cc1,-4.3,2.4,-5.2,-22.3,-3.5,43.6*,37.8,0.7,6.0
Cc1ccc(C)c(S(=O)(=O)N2CCN(C(=O)CCNC(=O)c3ccc(Br)cc3)CC2)c1,17.5,0.7,2.2,6.5,3.4,75.2*,32.9,0.7,2.1
COc1ccc(-c2ccnc(-c3ccc(O)cc3)n2)cc1,4.2,4.6,-2.2,8.4,4.8,-0.2,.,.,.
O=C(COC(=O)/C=C/c1ccc(Cl)cc1)NCCN1C(=O)CSC1=O,18.8,0.8,-2.4,-14.1,4.0,45.9*,46.4,3.5,5.8
CCC1Nc2ncnc(N3CCN(c4ccccc4)CC3)c2N(Cc2ccc(OC)cc2)C1=O (stereo unspecified),2.3,2.2,-12.2,-17.2,3.1,56.1*,60.3*,-3.6,61.2*
O=C(C=Cc1ccc2c(c1)OCO2)OCC=Cc1ccc2c(c1)OCO2,-432.3,.,.,.,.,-3.9,.,.,.
O=C(Nc1cnn(Cc2ccc(F)cc2)c1)C(c1ccccc1)c1ccccc1,13.8,-4.1,-7.4,11.0,3.8,73.2*,38.1,1.5,-0.8
CC(C)N(C)c1ncnc2c1ncn2[C@H]1CN(Cc2ccc(Cl)cc2)C[C@@H](CO)O1,-1.1,.,.,.,.,82.8*,77.0*,-2.3,-8.7
CC1(C(=O)O)CCC(C(=O)Nc2ccc(F)cc2)C1(C)C (stereo unspecified),-0.5,-0.1,-1.6,-8.1,-3.4,2.9,.,.,.
